Screens deposited in PubChem BioAssay by Buhrlage Lab, Dana-Farber Cancer Institute and Novartis Institutes for BioMedical Research (Cambridge, Mass).
Sampled rows, rich in hits. Any-hit rate of the full collection: about 13%.
USP17 block: inhibitors of human USP17 deubiquitinase. AID 1645855, 2021. purified USP17, Ub-rhodamine cleavage fluorescence, 3 h. inhibition, % at 50 µM. Ubiquitin carboxyl-terminal hydrolase 17-like protein 5 (Homo sapiens), A8MUK1. 47,000 tested, 6.5% active
Target sequence (A8MUK1 whole entry, looked up): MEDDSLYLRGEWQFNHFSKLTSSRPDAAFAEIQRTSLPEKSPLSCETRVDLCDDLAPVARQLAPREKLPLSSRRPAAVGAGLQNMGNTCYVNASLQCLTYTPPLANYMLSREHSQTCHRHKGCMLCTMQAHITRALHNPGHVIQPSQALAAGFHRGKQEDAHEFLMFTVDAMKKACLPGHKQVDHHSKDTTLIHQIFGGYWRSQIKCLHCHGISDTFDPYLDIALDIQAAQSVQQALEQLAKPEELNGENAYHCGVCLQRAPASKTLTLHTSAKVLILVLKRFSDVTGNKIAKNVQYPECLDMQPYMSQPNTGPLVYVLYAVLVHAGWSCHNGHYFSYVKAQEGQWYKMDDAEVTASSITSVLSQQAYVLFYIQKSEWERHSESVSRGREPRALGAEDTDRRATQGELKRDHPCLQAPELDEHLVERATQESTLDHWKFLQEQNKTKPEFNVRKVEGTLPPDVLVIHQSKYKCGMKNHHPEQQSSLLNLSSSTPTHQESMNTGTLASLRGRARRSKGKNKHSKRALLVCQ
USP30 block: inhibitors of human USP30 deubiquitinase. Ubiquitin carboxyl-terminal hydrolase 30 (Homo sapiens), Q70CQ3. inhibition, % at 25 µM. AID 1645860, 2021. 47,000 tested, 5.3% active. purified USP30, Ub-rhodamine cleavage fluorescence
USP8 inh: inhibitors of human USP8 deubiquitinase; Ubiquitin carboxyl-terminal hydrolase 8 (Homo sapiens), P40818; purified USP8, Ub-rhodamine cleavage fluorescence, 30 min; inhibition, % at 20 µM; 47,000 tested, 4.2% active; AID 1645853, 2021
USP28 inh: inhibitors of human USP28 deubiquitinase; Ubiquitin carboxyl-terminal hydrolase 28 (Homo sapiens), Q96RU2; purified USP28, Ub-rhodamine cleavage fluorescence, 30 min; inhibition, % at 25 µM; 47,000 tested, 3% active
Numbers stand for hits; – = inactive; · = no result given. No stated cut-off is given here; in the data, active means inhibition above about 30%; inactive means the rest.

SMILES	USP17 block	USP30 block	USP8 inh	USP28 inh
Cn1cc(S(=O)(=O)Nc2ncn(Cc3cccc(Cl)c3)n2)cn1	–	–	–	–
COc1ccc(CNC(=O)CN2CCSc3ccccc32)cc1	–	–	–	–
COc1ccc(NC(=O)C2C3C=CC4(O3)C2C(=O)N(Cc2ccccc2)C4C(=O)NC2CCCCC2)cc1 (configuration not stated)	–	39.5	–	–
Cc1cc(C)cc(NC(=O)Cc2nc(-c3ccccn3)n[nH]2)c1	–	–	–	–
Cc1nc(-c2cccc(NC(=O)c3ccccc3Cl)c2)no1	–	–	–	52
CC(=O)c1ccc(S(=O)(=O)N2CCC3(CC2)NC(=O)c2ccccc2N3)cc1	–	–	33	–
CCc1ccccc1N(CC)C(=O)c1cccc2c1SCCC2=O	–	33.0	–	–
O=C(Nc1nccnc1C(=O)NCc1ccc(F)cc1)c1ccccc1	–	–	–	–
COc1ccc(-c2cc3nc([C@H](C)NC(=O)Cc4cccc(F)c4)nn3cn2)cc1	36.8	59.5	–	–
Cc1c(C)n(Cc2cccnc2)c2ncnc(NCc3cccnc3)c12	–	–	–	–
CC(C)c1cc(NCc2ccccc2)n2nc(-c3cccnc3)nc2n1	–	55.4	–	–
COc1ccc(Cl)c2sc(N3CCN(C(=O)c4ccn(C)n4)CC3)nc12	47.1	–	–	–
CC(=O)N1[C@@H](CNC(=O)Cc2ccc(F)cc2C)C[C@@]2(C)[C@@H](O)CCCC[C@@H]12	–	–	–	–
Cn1cc(C(=O)Nc2cccnc2)c2nn(-c3ccccc3)c(=O)c-2c1	–	–	31	–
Cn1nccc1C(=O)NCCn1nc(-c2ccc(F)cc2)cc1-c1cccnc1	–	–	–	–
Cc1ccc(-c2nnc3ccc(N4CCCC4)nn23)cc1	–	·	–	·
O=C(Cn1c(=O)nc(-c2ccccc2)c2ccccc21)NCc1ccc2c(c1)OCO2	68	–	–	31
COc1ccc(N2CCN(c3nc4ccccc4nc3Nc3cc(C)nn3-c3ccccc3)CC2)cc1	–	–	–	–
CCCN1CCN(C(=O)c2[nH]nc3c2CCc2ccccc2-3)CC1	–	–	–	–
Cc1cccc(C)c1NC(=O)CN1C(=O)CSc2ncccc21	–	–	–	–
O=c1c2ccc(F)cc2ncn1Cc1csc(-c2ccccc2)n1	–	–	–	47
CCOC(=O)c1nn(-c2ccc(F)cc2)c2c1CCCCC2	–	–	–	36.0
c1ccc(-c2cc3c(N4CCc5ccccc5C4)ncnc3s2)cc1	–	–	53	–
COc1ccc(OC)c(S(=O)(=O)N2CCCC(C(=O)N3CCC(C)CC3)C2)c1 (configuration not stated)	–	–	–	–
CSCCC(NC(=O)COc1ccc(Cl)cc1)c1nc2ccccc2[nH]1 (configuration not stated)	·	–	–	–
SMILES	USP17 block	USP30 block	USP8 inh	USP28 inh
COCCn1c(=O)[nH]c(=O)c2c3c(cnc21)C(=O)CC(c1ccc(F)cc1)C3 (configuration not stated)	–	–	67.5	–
COc1ccccc1OCC(=O)Nc1cc(C(F)(F)F)ccc1N1CCOCC1	–	–	–	–
COc1ccc(S(=O)(=O)N2CCC3(CC2)CC[C@@]2(C(=O)N(C)C)CN(C)C[C@@H]32)cc1	–	–	–	–
O=C(C1CC1)N1CCC(Cc2nc(-c3ccccc3)no2)CC1	–	–	–	–
CCOc1ccc2nc(NC(=O)C3CCN(S(=O)(=O)c4ccc5c(c4)CC(C)N5C(C)=O)CC3)sc2c1 (configuration not stated)	–	50	–	–
O=C(COC(=O)c1ccc2c(=O)n3c(nc2c1)CCCCC3)c1ccc2c(c1)OCCO2	–	–	–	–
N#Cc1cn(CC(=O)N2CCc3ccccc32)c2ccccc12	–	53.3	–	51.9
CCCc1nc2sc3c(N(CC)CC)ncnc3c2c2c1CCC2	–	–	–	52.3
O=S(=O)(c1cccc(Cl)c1)N1CCCCC1c1nnc(-c2cnccn2)o1 (configuration not stated)	–	–	–	–
O=C(Nc1ccc(-c2cn3ccsc3n2)cc1)c1ccccc1Br	–	37	–	–
COc1ccc(C(=O)Nc2ccccc2Cc2ccccc2)c(OC)c1OC	–	–	–	–
Cc1ccccc1OCC(=O)N1CCN(S(=O)(=O)c2ccc3c(c2)OCCCO3)CC1	–	38	–	–
O=C(Nc1ccccc1)c1sccc1Oc1ccc([N+](=O)[O-])c(C(F)(F)F)c1	–	–	44	–
O=C(CNC(=O)c1ccc2nc(-n3cccc3)sc2c1)NCc1ccccc1Cl	–	–	46	–
O=C(c1ccccn1)N1CCN2C(=O)N(c3cccnc3)C(=O)C2(Cc2ccccc2)CC1 (configuration not stated)	–	–	–	–
CCN1CCN(c2nc(F)c3c(c2F)S(=O)(=O)CCN3Cc2ccccc2)CC1	–	–	–	–
CC1(C)CCCC2=C1CC(C)(C)C(N(C(=O)/C=C/C(=O)O)c1ccccc1)C2 (configuration not stated)	77	75	59	49
CCOc1nc2cccnc2n(CC(=O)Nc2ccccc2CC)c1=O	–	–	–	–
CCOC(=O)c1cc2c(ccn2C)n1CC(=O)N(Cc1ccc(Cl)cc1)c1ccccc1	43	–	57	–
O=C(Cc1ccc(Cl)cc1)NCCc1cn2ccccc2n1	–	–	–	–
Cc1csc(NC(=O)c2c[nH]c3ccc(F)cc3c2=O)n1	–	–	85.3	–
Cc1nc(-c2cccc(N3CC(C(=O)NC4CCC(C)CC4)CC3=O)c2)no1 (configuration not stated)	–	–	–	–
O=C(Nc1cccc(F)c1)C1CCCN(S(=O)(=O)N2CCCCCC2)C1 (configuration not stated)	53	–	–	–
COc1ccccc1CCNC(=O)c1cc(C2CC2)nc2c1cnn2C(C)C	–	–	–	–
Cc1cc(C(=O)CSc2nc3ccccc3[nH]2)c(C)n1Cc1ccco1	50	–	57	–
SMILES	USP17 block	USP30 block	USP8 inh	USP28 inh
COc1ccc(Cn2c3c(c(=O)[nH]c2=O)CN(CCc2ccccc2)CN3)cc1	–	–	–	–
COc1cccc(N2C(=O)c3cccnc3C2Nc2ccc(C)cc2)c1 (configuration not stated)	–	–	–	–
Nc1ccccc1-c1nnc(SCC(=O)c2ccccc2)o1	–	32.7	–	–
Cc1ccc(NC(=O)Cn2c(-n3nc(C)cc3C)nc3c(c2=O)CCC3)cc1	–	–	–	–
Cc1cc(C)nc(NC(=O)c2csnn2)c1	–	–	–	–
COc1ccccc1-c1noc(C2CCCN2C(=O)Nc2cccc(C)c2C)n1 (configuration not stated)	–	49	–	–
COc1cccc(-c2cc(C(=O)N3CCC4(CC3)OCCO4)[nH]n2)c1	–	–	–	–
NS(=O)(=O)c1ccc(CCNC(=O)CSc2nc3ccccc3c(=O)n2Cc2ccc3c(c2)OCO3)cc1	–	–	53	–
CN(C)CCCN(C(=O)c1cc2ccccc2oc1=O)c1nc2ccc(F)cc2s1	55	79	–	44
